Shiga inhibitor = inhibitors of Shiga toxin in Vero cells; Vero cells, Shiga toxin protein synthesis inhibition reporter; inhibition, % at 38.7 µM; 290,000 tested, 9.2% active; AID 2315; in the data active = inhibition mostly above about 28%, no sharp cut-off; inactive = mostly below about 43%; note: 0% is about no effect
Pf growth 96h = P. falciparum growth inhibition at 96 hour, primary screen for plastid delayed-death inhibitors. P. falciparum luciferase reporter growth, 96 h. AID 504834. 320,000 tested, 6.9% active. Potency, µM (highest dose often 28.7 µM), for the others: top-dose activity change, negative = inhibition, hits mostly inhibitors; note: potency is the fitted concentration of half-maximal effect; % is set by controls: 0 for no effect and ±100 for the full control effect
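Compounds incubated with erythrocytes infected by luciferase-expressing P. falciparum (2% hematocrit, 0.05% parasitemia final) for 96 hours, 37 C in 5% CO2. Growth inhibition scored as decreased luciferase luminescence.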
Cycloheximide cs = counter-screen for Shiga toxin inhibitors: cycloheximide protein synthesis inhibition; max response, %; 300,000 tested, 12% active; cell reporter, cycloheximide protein synthesis inhibition counterscreen; AID 2314; in the data active = max response mostly above about 13%, no sharp cut-off; inactive = mostly below about 14%; note: read at 38.3 µM for the half of the compounds with a filed dose; 0% is about no effect
Pf growth 48h = inhibits P. falciparum growth in the first generation, 48 h. P. falciparum luciferase growth in erythrocytes, 48 h. AID 504832. Potency, µM (top dose mostly 28.7 µM), inactives show at the highest dose activity change, negative = inhibition, usual class: inhibitors. 310,000 tested, 5.9% active; note: potency is the fitted concentration of half-maximal effect; % is set by controls: 0 for no effect and ±100 for the full control effect
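Firefly luciferase activity from engineered P. falciparum reports growth; inhibitors lower the luminescent signal. Cultures contained 2% hematocrit erythrocytes at 0.1% final parasitemia.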
* hit, by the source's call; ? = inconclusive; . = not tested or not shown; + = active, no number; [ ] = dose if it differs, or a comment. In the library only some 21% were active in any assay of this set; here they are far more common. Unless noted, calls come from the whole dose curve; as a rule, active = well fitted inhibition curve with a large enough effect; inconclusive = small, poorly fitted or top-dose-only effect, or another doubt; inactive = no such curve, though single readings can be large or run the other way.

SMILES	Shiga inhibitor	Pf growth 96h	Cycloheximide cs	Pf growth 48h
CC1=NN(C(N)=S)C(=O)C1N=Nc1ccc(C)c(Br)c1 (stereo unspecified)	59.2*	1.1%	36.1*	.
COC(=O)c1cc(S(=O)(=O)NCc2cc(OC)c(OC)c(OC)c2)cn1C	-10.9	25.3%	-2.4	7.9%
COc1cc(NCC(=O)Nc2cccc(S(=O)(=O)N3CCCCC3)c2)cc(OC)c1OC	.	?	.	1.85µM*
CC(=O)Nc1cc(C(F)(F)F)ccc1N1CCOCC1	8.5	.	-3.2	11.2%
O=C(CN1C(=O)c2ccccc2C1=O)N1CCN=C1c1ccccc1	7.9	10.3%	-1.1	-1.1%
O=S(=O)(NCc1nc2ccccc2[nH]1)c1ccccc1	30.7*	52.0%	19.0	32.5%
Cc1cc(C)n(-c2ccc(C(=O)N3CCN(S(=O)(=O)c4ccc(Cl)cc4)CC3)cc2)n1	.	2.62µM*	.	10.4µM*
O=C(Nc1ccccc1)O[C@@H]1C[C@H]2CCC(=O)N3CC[C@@H](C1)[C@@H]23	38.2*	68.2%	31.1*	107.6%
c1ccc(CSc2nnc(-c3ccncc3)o2)cc1	84.9*	-0.2%	34.9*	95.4%
O=C(c1cc(C2CC2)on1)N1CCN(C(c2ccccc2)c2ccccc2)CC1	15.8	-9.7%	-0.5	2.4%
COc1ccc(OC)c(NC(=O)CSc2nc3ccccc3cc2Cc2ccccc2)c1	5.7	6.57µM*	-2.4	?
O=C(N/N=C\c1c(O)ccc2ccccc12)c1ccc(Cn2cccn2)o1	-3.2	?	-2.4	?
CC(=O)c1cccc(NC(=O)c2ccc3ccccc3c2)c1	.	-10.5%	27.7*	151.4%
O=[N+]([O-])c1ccc2nc(-c3ccc(Cl)cc3)[nH]c2c1	+	-103.6%	91.5*	?
N#C/C(=C\c1ccc(OCc2ccccc2)cc1)C(=O)Nc1ccc(C(=O)O)cc1	45.5*	33.6%	25.8*	9.8%
O=[N+]([O-])c1ccc(-c2cnc[nH]2)cc1	52.7*	95.9%	26.2*	109.5%
C/C(=N\NC(=S)NCc1ccccc1)c1ccccc1	+	-3.1%	28.2*	21.2%
CS(=O)(=O)C1=NSC2=NC(=O)/C(=C\c3ccc(OC(=O)c4ccco4)c(Br)c3)C(=N)N21	-10.6	?	3.6	5.9%
Cn1c(CNC(=O)CNC(=O)Cc2ccc(Cl)cc2)cc(=O)n(C)c1=O	8.2	?	-2.0	-23.3%
S=C(NC1CCCC1)N1CCOCC1	-2.0	30.8%	-3.2	3.1%
COC(=O)c1cc(C(=O)Nc2ccc(S(=O)(=O)NC(C)(C)C)cc2)cc([N+](=O)[O-])c1	8.0	2.62µM*	-1.0	?
COCCN(CCOC)C(=O)COC(=O)c1cc([N+](=O)[O-])ccc1Cl	-9.7	-3.6%	-0.5	-12.6%
Cc1ccccc1-c1nc(CS(=O)(=O)CC(=O)N2CCN(C)CC2)c(C)o1	-9.1	57.4%	-2.9	35.8%
O=C(OCCN1C(=O)c2ccccc2C1=O)c1ccc(S(=O)(=O)N2CCCCCC2)cc1	-6.5	3.0%[5.75 µM]	-2.2	-10.6%
COc1cccc(NC(=O)c2cc([N+](=O)[O-])ccc2NCc2cccnc2)c1	-6.5	?	-1.8	10.4µM*
SMILES	Shiga inhibitor	Pf growth 96h	Cycloheximide cs	Pf growth 48h
O=C(CSc1nc(-c2ccccc2)cs1)NC(=O)NCc1ccco1	19.0	?	24.7*	?
COc1ccc(C2C(C(=O)Nc3cc(OC)c(OC)c(OC)c3)c3ccccc3C(=O)N2C)cc1 (stereo unspecified)	-13.1	15.7%	-3.2	2.08µM*
Cc1cccc(NC(=O)CSc2nnc(CSc3nc(C)cc(C)n3)n2Cc2ccco2)c1	-6.1	14.7µM*	-7.2	?
CCOc1ccc(S(=O)(=O)N2CCC(C(=O)NCc3cccnc3)CC2)cc1C	-5.8	-8.7%	-6.0	-3.5%
CC(=O)c1cccc(NC(=O)N(c2ccccc2)c2ccccc2)c1	.	?	2.9	?
COc1cccc(CNS(=O)(=O)c2cc3c(cc2Cl)NC(=O)CO3)c1	-6.1	5.6%	-2.3	9.2%
COc1ccc(/C=N/NC(=O)c2cccc(C(=O)N/N=C/c3ccc(OC)c(OC)c3)n2)cc1OC	-5.0	0.8%	-3.3	-6.0%
Nc1cc(C(=O)c2cccs2)ccc1Cl	33.5	?	16.5*	.
COc1cc([N+](=O)[O-])ccc1NC(=O)Nn1cnnc1	-2.9	13.1µM*	1.4	11.0%
CCOC(=O)c1ccc(NC(=O)N2CCN(Cc3ccccc3)CC2)cc1	7.3	-5.9%	14.8*	?
O=C(Cc1cccs1)NCc1ccncc1	-16.3	-43.9%	3.9	-1.4%
O=C(COC(=O)Cn1nnc2ccccc21)NC1CCCC1	3.7	-4.7%	-3.7	11.7%
CCN(Cc1cc2cc(OC)ccc2[nH]c1=O)C(=O)Cc1ccc(OC)cc1	-13.4	-11.6%	6.2	?
COCCSc1ccccc1C(=O)N1CCN(Cc2ccccc2)CC1	-11.1	14.1%	-1.9	0.4%
Cc1ccc(-n2c(C)cc(C(=O)Cn3nc(C(=O)O)c4ccccc4c3=O)c2C)cc1	41.8*	?	19.0*	9.5%
CSc1ccc(C(=O)C2CCCN(S(=O)(=O)N(C)C)C2)cc1 (stereo unspecified)	-1.1	23.9%	0.5	1.7%
CCN(CC(=O)NCCN1CCOCC1)S(=O)(=O)c1ccc(F)cc1	-3.9	200.3%	-4.5	14.9%
O=C(Nc1ccc(F)cc1)C(c1ccccc1)N1CCN(C(=O)c2ccco2)CC1 (stereo unspecified)	16.1	?	30.6	.
COc1cccc(-c2nn(-c3ccccc3)cc2C(=O)Nc2nccs2)c1	12.2	?	7.9	7.38µM*
CCOc1cc(Br)c(COc2ccc(C)nc2[N+](=O)[O-])cc1OCC	-1.2	?	-3.5	?
COc1cccc(-c2nn(C)c3sc(C(=O)NCc4ccco4)cc23)c1	-13.2	3.8%	7.2	7.38µM*
CCN(Cc1cc2cc(OC)ccc2[nH]c1=O)C(=O)c1ccncc1	-3.5	9.28µM*	-1.7	8.9%
CCc1cccc(C)c1NC(=O)CCCSc1nc2ccccc2s1	0.9	?	-2.6	?
COc1ccc(S(=O)(=O)NCc2ccco2)cc1NC(=O)c1ccccc1	64.9*	-15.7%	47.0*	-6.7%
O=C(Nc1ccccc1Cl)c1cccc(COc2cc(Cl)ccc2Cl)c1	50.9*	86.4%	41.6*	.
SMILES	Shiga inhibitor	Pf growth 96h	Cycloheximide cs	Pf growth 48h
COc1cccc(NC(=S)NC(=O)/C=C/c2ccco2)c1	57.9*	-7.9%	31.0*	65.1%
Cc1noc(C)c1C(=O)N(CC(C)C)c1nc2ccccc2s1	10.0	?	7.9	-26.0%
CC(=O)N1CCOc2ccc(S(=O)(=O)N3CCC(C(=O)Nc4ccc(F)cc4)CC3)cc21	-2.4	14.7µM*	18.6	?
O=S(=O)(c1ccc2c(c1)nc(COc1ccc(Cl)cc1)n2CC1CCCO1)N1CCOCC1 (stereo unspecified)	-11.6	11.7µM*	-5.5	?
COc1ccccc1NC(=S)N1CCN(c2ccccc2F)CC1	-1.3	-15.5%	-1.7	15.2%
Cc1cc(Cl)ccc1NC(=O)COC(=O)c1cc([N+](=O)[O-])ccc1N1CCOCC1	.	-3.2%	.	?
CNS(=O)(=O)c1ccc(NC(=O)c2cncc(Br)c2)cc1	-5.4	0.9%	-3.6	-15.5%[5.75 µM]
Cc1ccccc1CSc1ccc2nnc(-c3ccccn3)n2n1	19.0	?	0.6	?
O=C(/C=C/c1ccccc1)Nc1cccc(S(=O)(=O)Nc2ccccc2F)c1	39.2*	-0.5%	10.4	7.3%
COc1ccc(-n2c(=S)[nH]c3cc(C(=O)NCc4cccnc4)ccc3c2=O)cc1	-8.0	-4.4%	-5.0	-3.3%
